Test results reported in article PMC7862700, “An all-to-all approach to the identification of sequence-specific readers for epigenetic DNA modifications on cytosine”.

Columns and labels:
Assay in all cases: DAPPL (digital affinity profiling via proximity ligation, sequencing); 10 mM Tris-HCl pH 7.5, 50 mM NaCl, 1 mM DTT, 4% glycerol, room temperature, 30 min; GST-TFs on glutathione beads, 16-mer random dsDNA library, 0.1% formaldehyde crosslink after washing; high values mean tight binding
FEV = target: T1, FEV (Homo sapiens, UniProt Q99581 1-238); conditions: protein: recombinant; tags: N-terminal GST; dsDNA, one strand shown
T1 sequence: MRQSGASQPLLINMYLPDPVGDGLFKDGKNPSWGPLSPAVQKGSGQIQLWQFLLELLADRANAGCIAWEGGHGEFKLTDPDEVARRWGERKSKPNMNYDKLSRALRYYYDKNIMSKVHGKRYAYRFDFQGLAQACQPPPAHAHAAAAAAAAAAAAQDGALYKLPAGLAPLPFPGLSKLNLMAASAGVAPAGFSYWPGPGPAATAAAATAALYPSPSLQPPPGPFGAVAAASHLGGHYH
Outline: (§1)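 Human transcription factors were made in yeast as GST fusions, captured on glutathione beads and barcoded with DNA. With a tag-only sample included, the pool was incubated with 200 nmole of a random double-stranded 16-mer DNA library in Tris/NaCl/DTT/glycerol buffer at room temperature for 30 min, then crosslinked with 0.1% formaldehyde after washing, ligated by proximity, amplified and sequenced. For binding signal, each hexamer's read frequency for a factor is divided by its frequency for the tag-only sample.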

ETV5 = ETV5 (Homo sapiens, UniProt P41161 1-510); conditions: protein: recombinant; tags: N-terminal GST; dsDNA, one strand shown
ETV5, sequence (P41161 whole entry): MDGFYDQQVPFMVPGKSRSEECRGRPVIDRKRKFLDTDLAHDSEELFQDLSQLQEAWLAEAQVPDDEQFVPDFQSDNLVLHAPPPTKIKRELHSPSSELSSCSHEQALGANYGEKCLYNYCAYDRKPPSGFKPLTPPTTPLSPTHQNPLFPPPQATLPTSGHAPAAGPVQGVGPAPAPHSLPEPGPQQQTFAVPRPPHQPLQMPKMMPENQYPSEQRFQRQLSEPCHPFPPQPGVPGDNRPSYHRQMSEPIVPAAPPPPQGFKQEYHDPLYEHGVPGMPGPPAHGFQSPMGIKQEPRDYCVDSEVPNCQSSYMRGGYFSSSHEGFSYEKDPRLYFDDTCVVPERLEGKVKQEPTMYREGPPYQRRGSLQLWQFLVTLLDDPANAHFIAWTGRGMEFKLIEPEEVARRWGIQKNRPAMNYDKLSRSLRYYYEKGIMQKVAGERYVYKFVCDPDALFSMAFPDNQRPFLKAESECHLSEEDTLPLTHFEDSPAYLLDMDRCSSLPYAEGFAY
Outline: as §1

HSF1 = HSF1 (Homo sapiens, UniProt Q00613 1-529); conditions: protein: recombinant; tags: N-terminal GST; chain copies: 3; dsDNA, one strand shown
HSF1, sequence (Q00613 whole entry): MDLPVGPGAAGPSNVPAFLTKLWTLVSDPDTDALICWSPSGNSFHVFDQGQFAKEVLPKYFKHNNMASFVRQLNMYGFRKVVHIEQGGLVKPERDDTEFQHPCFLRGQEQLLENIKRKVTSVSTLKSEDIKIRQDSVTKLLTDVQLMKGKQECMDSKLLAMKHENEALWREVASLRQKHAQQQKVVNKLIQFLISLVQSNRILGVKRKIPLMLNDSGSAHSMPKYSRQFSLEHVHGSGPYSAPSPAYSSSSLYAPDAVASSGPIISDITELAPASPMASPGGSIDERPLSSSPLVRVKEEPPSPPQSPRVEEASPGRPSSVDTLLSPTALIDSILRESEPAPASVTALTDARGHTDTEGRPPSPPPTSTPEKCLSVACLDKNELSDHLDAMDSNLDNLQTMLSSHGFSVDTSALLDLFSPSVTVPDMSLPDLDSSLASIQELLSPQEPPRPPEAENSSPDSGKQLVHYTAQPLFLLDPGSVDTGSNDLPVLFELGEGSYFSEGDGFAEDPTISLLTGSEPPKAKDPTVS
Outline: as §1

SPIC = target: T2, SPIC (Homo sapiens, UniProt Q8N5J4 1-248); conditions: protein: recombinant; tags: N-terminal GST; dsDNA, one strand shown
T2 sequence: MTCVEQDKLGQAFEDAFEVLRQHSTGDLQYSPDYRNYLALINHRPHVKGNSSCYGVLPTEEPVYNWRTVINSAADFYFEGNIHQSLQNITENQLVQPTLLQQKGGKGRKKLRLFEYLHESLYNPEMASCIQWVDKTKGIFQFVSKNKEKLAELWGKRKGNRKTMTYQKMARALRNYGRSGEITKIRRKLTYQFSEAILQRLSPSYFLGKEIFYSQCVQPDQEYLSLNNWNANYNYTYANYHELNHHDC
Outline: as §1

ELF4 = ELF4 (Homo sapiens, UniProt Q99607 1-663); conditions: protein: recombinant; tags: N-terminal GST; dsDNA, one strand shown
ELF4, sequence (Q99607 whole entry): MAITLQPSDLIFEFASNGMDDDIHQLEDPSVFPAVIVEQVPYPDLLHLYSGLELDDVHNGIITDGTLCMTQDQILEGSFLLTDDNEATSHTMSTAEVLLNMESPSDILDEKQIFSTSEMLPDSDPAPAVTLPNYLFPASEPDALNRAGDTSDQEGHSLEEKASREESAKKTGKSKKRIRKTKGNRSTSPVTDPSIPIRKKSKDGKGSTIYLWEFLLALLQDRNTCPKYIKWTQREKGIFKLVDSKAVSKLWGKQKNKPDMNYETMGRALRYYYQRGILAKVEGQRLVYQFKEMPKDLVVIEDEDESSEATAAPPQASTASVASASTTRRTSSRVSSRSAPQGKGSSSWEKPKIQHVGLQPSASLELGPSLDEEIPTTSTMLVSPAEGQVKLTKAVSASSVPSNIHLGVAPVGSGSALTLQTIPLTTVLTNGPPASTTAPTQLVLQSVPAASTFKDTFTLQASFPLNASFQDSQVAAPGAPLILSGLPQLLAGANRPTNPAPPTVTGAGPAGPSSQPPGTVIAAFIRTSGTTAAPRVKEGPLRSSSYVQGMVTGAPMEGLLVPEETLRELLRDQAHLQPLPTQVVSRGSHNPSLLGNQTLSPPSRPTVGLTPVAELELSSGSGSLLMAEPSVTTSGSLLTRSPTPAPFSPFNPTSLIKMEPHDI
Outline: as §1

ELK4 = target: T3, ELK4 (Homo sapiens, UniProt P28324-2 1-405); conditions: protein: recombinant; tags: N-terminal GST; dsDNA, one strand shown
T3 sequence: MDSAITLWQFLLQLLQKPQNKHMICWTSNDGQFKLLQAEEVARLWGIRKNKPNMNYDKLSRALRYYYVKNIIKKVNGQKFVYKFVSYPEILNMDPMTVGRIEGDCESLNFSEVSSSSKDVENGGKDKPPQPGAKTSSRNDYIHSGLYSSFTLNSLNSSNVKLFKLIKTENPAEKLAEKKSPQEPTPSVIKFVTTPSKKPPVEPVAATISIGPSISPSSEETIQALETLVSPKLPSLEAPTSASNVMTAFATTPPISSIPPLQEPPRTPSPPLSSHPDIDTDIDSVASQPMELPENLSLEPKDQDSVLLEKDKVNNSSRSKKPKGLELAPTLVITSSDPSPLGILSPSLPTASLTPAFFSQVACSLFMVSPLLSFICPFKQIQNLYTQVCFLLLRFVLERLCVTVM
Outline: as §1

ETV2 = target: T4, ETV2 (Homo sapiens, UniProt O00321 1-342); conditions: protein: recombinant; tags: N-terminal GST; dsDNA, one strand shown
T4 sequence: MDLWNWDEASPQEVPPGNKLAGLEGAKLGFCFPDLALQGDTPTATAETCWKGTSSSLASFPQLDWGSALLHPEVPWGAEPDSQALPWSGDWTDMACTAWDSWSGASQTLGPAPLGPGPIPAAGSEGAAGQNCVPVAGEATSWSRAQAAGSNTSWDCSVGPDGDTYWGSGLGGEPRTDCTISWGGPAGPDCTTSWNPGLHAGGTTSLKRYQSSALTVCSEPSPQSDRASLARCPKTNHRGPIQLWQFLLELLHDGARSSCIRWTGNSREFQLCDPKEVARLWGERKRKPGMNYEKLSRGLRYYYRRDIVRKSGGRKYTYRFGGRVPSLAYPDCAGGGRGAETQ
Outline: as §1

ELF3 = target: T5, ELF3 (Homo sapiens, UniProt P78545 1-371); conditions: protein: recombinant; tags: N-terminal GST; dsDNA, one strand shown
T5 sequence: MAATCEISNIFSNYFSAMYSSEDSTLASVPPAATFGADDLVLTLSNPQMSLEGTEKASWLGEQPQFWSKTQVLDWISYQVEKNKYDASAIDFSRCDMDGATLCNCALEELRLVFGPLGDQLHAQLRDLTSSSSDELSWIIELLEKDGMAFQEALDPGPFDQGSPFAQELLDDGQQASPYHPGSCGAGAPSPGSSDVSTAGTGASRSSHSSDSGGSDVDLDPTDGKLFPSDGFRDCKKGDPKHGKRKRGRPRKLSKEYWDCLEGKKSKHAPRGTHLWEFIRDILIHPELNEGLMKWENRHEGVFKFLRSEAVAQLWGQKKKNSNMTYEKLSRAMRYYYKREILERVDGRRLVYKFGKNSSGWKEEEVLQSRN
Outline: as §1

CRX = CRX (Homo sapiens, UniProt O43186 1-299); conditions: protein: recombinant; tags: N-terminal GST; dsDNA, one strand shown
CRX, sequence (O43186 whole entry): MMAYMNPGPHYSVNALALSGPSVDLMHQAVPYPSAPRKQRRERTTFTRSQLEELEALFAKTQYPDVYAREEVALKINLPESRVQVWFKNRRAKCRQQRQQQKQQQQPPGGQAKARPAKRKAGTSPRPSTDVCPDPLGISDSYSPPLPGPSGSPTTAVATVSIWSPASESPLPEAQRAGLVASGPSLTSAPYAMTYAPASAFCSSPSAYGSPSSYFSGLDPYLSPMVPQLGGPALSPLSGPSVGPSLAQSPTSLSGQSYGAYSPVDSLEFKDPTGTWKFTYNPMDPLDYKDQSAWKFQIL
Outline: as §1

ETV1 = ETV1 (Homo sapiens, UniProt P50549 1-477); conditions: protein: recombinant; tags: N-terminal GST; dsDNA, one strand shown
ETV1, sequence (P50549 whole entry): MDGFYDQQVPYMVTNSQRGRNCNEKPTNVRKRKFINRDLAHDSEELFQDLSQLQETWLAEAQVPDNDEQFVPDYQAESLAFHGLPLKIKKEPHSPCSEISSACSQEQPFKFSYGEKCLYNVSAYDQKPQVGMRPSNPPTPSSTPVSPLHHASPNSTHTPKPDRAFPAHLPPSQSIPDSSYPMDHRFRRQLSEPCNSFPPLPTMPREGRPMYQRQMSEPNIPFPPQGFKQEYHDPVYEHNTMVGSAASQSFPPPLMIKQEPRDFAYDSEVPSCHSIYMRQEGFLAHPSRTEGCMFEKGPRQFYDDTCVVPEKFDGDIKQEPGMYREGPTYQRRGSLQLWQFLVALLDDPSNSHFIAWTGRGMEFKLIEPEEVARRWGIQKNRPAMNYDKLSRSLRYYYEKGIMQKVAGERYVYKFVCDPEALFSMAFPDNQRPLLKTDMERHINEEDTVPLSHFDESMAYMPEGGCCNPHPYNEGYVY
Outline: as §1

ERF = target: T6, ERF (Homo sapiens, UniProt P50548 1-548); conditions: protein: recombinant; tags: N-terminal GST; dsDNA, one strand shown
T6 sequence: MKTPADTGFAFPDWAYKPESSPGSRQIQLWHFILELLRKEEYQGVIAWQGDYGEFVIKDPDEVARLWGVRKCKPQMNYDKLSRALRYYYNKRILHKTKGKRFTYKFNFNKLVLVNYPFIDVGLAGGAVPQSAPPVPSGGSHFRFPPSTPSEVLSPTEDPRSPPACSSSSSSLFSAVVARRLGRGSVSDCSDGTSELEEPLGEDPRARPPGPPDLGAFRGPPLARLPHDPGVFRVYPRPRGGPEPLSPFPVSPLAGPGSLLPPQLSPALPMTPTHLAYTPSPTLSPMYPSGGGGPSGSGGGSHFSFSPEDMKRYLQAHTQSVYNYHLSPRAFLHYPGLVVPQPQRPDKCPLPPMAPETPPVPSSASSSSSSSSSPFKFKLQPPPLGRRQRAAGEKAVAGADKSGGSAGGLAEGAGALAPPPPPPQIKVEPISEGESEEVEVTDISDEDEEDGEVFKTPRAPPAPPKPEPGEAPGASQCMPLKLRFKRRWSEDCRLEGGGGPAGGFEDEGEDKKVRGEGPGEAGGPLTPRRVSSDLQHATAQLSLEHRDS
Outline: as §1

ETV3L = target: T7, ETV3L (Homo sapiens, UniProt Q6ZN32 1-361); conditions: protein: recombinant; tags: N-terminal GST; dsDNA, one strand shown
T7 sequence: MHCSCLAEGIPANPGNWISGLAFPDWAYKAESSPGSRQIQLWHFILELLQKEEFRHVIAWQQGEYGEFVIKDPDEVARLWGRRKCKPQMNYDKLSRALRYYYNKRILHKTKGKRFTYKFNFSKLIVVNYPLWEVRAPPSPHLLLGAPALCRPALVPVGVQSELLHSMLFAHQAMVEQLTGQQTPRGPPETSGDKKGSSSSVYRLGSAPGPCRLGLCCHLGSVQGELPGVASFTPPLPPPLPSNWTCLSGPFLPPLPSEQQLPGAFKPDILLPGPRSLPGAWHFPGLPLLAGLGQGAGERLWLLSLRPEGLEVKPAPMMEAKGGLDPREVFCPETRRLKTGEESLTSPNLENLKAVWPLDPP
Outline: as §1

ETS2 = target: T8, ETS2 (Homo sapiens, UniProt P15036 1-469); conditions: protein: recombinant; tags: N-terminal GST; dsDNA, one strand shown
T8 sequence: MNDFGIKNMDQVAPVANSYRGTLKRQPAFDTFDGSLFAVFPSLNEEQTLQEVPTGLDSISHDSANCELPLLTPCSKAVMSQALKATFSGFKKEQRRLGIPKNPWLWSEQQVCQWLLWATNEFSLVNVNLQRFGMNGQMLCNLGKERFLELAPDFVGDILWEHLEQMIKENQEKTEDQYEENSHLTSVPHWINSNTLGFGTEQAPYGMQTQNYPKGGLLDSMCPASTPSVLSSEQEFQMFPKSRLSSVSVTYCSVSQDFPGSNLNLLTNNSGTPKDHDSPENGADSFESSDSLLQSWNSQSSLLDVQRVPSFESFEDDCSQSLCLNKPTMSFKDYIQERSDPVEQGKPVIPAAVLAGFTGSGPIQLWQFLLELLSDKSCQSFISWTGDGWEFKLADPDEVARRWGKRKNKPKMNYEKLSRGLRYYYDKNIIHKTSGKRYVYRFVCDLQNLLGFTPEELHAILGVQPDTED
Outline: as §1

SPDEF = target: T9, SPDEF (Homo sapiens, UniProt O95238 1-335); conditions: protein: recombinant; tags: N-terminal GST; dsDNA, one strand shown
T9 sequence: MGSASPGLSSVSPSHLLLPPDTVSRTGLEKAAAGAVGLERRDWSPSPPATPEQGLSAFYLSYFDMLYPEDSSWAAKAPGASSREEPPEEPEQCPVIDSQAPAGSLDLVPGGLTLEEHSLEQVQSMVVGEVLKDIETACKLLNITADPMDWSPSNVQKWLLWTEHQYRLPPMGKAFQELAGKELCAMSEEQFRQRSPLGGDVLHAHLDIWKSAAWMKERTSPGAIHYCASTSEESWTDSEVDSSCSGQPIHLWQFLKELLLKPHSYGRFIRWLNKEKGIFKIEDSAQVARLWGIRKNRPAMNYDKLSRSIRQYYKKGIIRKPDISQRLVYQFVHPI
Outline: as §1

ETV7 = target: T10, ETV7 (Homo sapiens, UniProt Q9Y603 1-341); conditions: protein: recombinant; tags: N-terminal GST; dsDNA, one strand shown
T10 sequence: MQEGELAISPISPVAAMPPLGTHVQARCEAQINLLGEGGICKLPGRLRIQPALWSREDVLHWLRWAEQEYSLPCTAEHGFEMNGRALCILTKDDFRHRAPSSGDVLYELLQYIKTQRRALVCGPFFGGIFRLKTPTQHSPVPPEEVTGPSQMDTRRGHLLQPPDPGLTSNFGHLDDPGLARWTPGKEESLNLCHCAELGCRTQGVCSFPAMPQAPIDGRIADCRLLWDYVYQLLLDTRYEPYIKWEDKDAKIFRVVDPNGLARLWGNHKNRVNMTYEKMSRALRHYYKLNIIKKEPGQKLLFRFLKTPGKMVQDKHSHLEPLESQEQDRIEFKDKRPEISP
Outline: as §1

ELF5 = target: T11, ELF5 (Homo sapiens, UniProt Q9UKW6-2 1-255); conditions: protein: recombinant; tags: N-terminal GST; dsDNA, one strand shown
T11 sequence: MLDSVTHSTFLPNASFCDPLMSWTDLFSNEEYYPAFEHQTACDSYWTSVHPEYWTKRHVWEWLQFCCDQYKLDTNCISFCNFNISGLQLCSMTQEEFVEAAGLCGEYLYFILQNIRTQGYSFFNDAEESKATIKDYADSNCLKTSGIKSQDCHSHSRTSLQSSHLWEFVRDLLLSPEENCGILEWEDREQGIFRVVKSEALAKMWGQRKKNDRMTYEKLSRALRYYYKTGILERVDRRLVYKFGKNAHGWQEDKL
Outline: as §1

ETV3 = target: T12, ETV3 (Homo sapiens, UniProt P41162-2 1-143); conditions: protein: recombinant; tags: N-terminal GST; dsDNA, one strand shown
T12 sequence: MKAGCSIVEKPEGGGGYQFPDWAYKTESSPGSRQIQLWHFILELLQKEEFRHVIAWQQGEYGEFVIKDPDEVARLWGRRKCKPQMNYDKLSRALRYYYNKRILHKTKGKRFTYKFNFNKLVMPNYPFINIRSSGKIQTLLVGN
Outline: as §1

ETV6 = ETV6 (Homo sapiens, UniProt P41212 1-452); conditions: protein: recombinant; tags: N-terminal GST; dsDNA, one strand shown
ETV6, sequence (P41212 whole entry): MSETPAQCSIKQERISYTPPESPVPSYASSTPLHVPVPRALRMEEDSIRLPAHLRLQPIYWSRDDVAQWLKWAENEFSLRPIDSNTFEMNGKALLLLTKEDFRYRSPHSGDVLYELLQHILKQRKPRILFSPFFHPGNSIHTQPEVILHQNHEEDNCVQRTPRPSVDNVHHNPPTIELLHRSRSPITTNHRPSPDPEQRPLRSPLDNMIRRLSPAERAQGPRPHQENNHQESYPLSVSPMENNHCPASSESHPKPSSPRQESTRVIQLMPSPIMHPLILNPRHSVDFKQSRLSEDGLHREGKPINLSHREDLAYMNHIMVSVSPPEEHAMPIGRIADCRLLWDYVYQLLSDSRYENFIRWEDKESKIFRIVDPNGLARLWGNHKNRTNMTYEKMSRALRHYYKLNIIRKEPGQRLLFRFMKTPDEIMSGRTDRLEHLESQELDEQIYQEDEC
Outline: as §1

## TTCATG
FEV
  binding signal: 1.23 fold enrichment (6-mer frequency, TF over GST control)
ETV5
  binding signal: 1.27 fold enrichment (6-mer frequency, TF over GST control)
HSF1
  binding signal: 1.23 fold enrichment (6-mer frequency, TF over GST control)
SPIC
  binding signal: 1.35 fold enrichment (6-mer frequency, TF over GST control)
ELF4
  binding signal: 1.33 fold enrichment (6-mer frequency, TF over GST control)
ELK4
  binding signal: 1.32 fold enrichment (6-mer frequency, TF over GST control)
ETV2
  binding signal: 1.26 fold enrichment (6-mer frequency, TF over GST control)
ELF3
  binding signal: 1.27 fold enrichment (6-mer frequency, TF over GST control)
CRX
  binding signal: 1.16 fold enrichment (6-mer frequency, TF over GST control)
ETV1
  binding signal: 1.29 fold enrichment (6-mer frequency, TF over GST control)
ERF
  binding signal: 1.22 fold enrichment (6-mer frequency, TF over GST control)
ETV3L
  binding signal: 1.33 fold enrichment (6-mer frequency, TF over GST control)
ETS2
  binding signal: 1.33 fold enrichment (6-mer frequency, TF over GST control)
SPDEF
  binding signal: 1.27 fold enrichment (6-mer frequency, TF over GST control)
ETV7
  binding signal: 1.35 fold enrichment (6-mer frequency, TF over GST control)
ELF5
  binding signal: 1.28 fold enrichment (6-mer frequency, TF over GST control)
ETV3
  binding signal: 1.4 fold enrichment (6-mer frequency, TF over GST control)
ETV6
  binding signal: 1.26 fold enrichment (6-mer frequency, TF over GST control)
